# Laboratory results: PubChem BioAssay AID2716 (Broad Institute, 2010)
# Where “and” joins values, the source holds several entries; their conditions need not be identical. Equal entries are not always repeated. The campaign covered roughly 320,000 compounds. About 3,300 (1%) were called active. This is one part of a sample in which actives are shown more often than they occur. Values without a mark were called inactive.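 How the source made its calls: active means every valid replicate shows activation above 250% relative to neutral control wells; inactive means the rest, any valid replicate at or below 250%.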
# Assay: yeast Mot1-301 growth rescue at high temperature, primary screen, SUMOylation pathway inhibitor project, S. cerevisiae, ATP luminescence, 38.5C (AID 2716);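 further: OY570 slx delta 5 strain wells were the positive control but not used for scaling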
# Conditions: S. cerevisiae Mot1-301 growth rescue, at 18.8 µM, stronger effect = higher value, percent above DMSO median, 100 means doubled
row,Structure (SMILES),growth rescue
1,CCOc1cc2[nH]c(=S)n(Cc3ccc(C(=O)N4CCN(C)CC4)cc3)c(=O)c2cc1OCC,-1.75%
2,O=C(Nc1cccc(F)c1)NC1CCCCCCC1,2.77%
3,O=C(NCc1ccco1)C(c1ccncc1)N(C(=O)Cn1nnc2ccccc21)c1ccccc1 (stereo not given),5.81%
4,COc1ccc(N2C(=O)C(CC(=O)Nc3ccc(F)cc3)N(CCc3cccs3)C2=O)cc1 (stereo not given),700% (active)
5,COc1ccccc1CNC(=O)[C@@H]1CCCN1C(=O)[C@@H]1Cc2ccccc2CN1C(=O)OC(C)(C)C,-1.52%
6,C/C(CC(O)(/C=N/O)c1ccccc1)=N\O (stereo not given),0.714%
7,CNS(=O)(=O)c1cnccc1N1CCN(c2cccc(C)c2)CC1,-3.12%
8,Cc1ccc(S(=O)(=O)C2(S(=O)(=O)c3ccc(C)cc3)CCCC2)cc1,-9.93%
9,O=C(Nc1ccccc1)Nc1ccc(C(F)(F)F)cn1,-19.3%
10,CCOC(=O)C1CCc2nc3ccccc3c(=O)n21 (stereo not given),141%
11,CCOC(=O)c1c(S(=O)(=O)Nc2cccc(Cl)c2)c(C)n(C)c1C,-7.89%
12,CCN(CC)C(=O)CSC(Nc1cccc(F)c1)=C(C#N)C#N,643% (active)
13,O=C(COc1ccc2c3c(c(=O)oc2c1)CCC3)NC1CCCCC1,5.16%
14,Cc1nc2ccc(C(=O)N(C)CC3CCCN(CCc4ccc(Cl)cc4)C3)cc2[nH]1 (stereo not given),3.97%
15,Cc1ccc(CN2CCCOCCS2(=O)=O)cc1,-17.5%
16,O=C1CCCC2=C1C(c1cccs1)n1nc(SCc3ccccc3)nc1N2 (stereo not given),10.5%
17,C/C(=N\NC(=O)C1(C)CC1(Br)Br)c1ccc(C)cc1C (stereo not given),8.98%
18,COc1cccc(-c2nn(-c3ccccc3)cc2/C=C(\C#N)C(=O)NCCCn2ccnc2)c1,-1.32%
19,CCCCNC(=O)c1ccccc1NC(=O)C1=C(C)OCCS1,548% (active)
20,Oc1oc(-c2ccccc2Br)nc1/C=N/c1ccccn1,15.4%

row,Structure (SMILES),growth rescue
1,CCNC(=O)CC1C(=O)N(c2ccc(F)cc2)C(=O)N1Cc1cccs1 (stereo not given),-6.29%
2,Cc1ccc(S(=O)(=O)N(C)C)cc1NC(=O)COC(=O)/C=C/c1cccs1,-3.27%
3,O=C(CSCc1ccc(Cl)cc1)N1CCN(Cc2ccc3c(c2)OCO3)CC1,194%
4,COC(=O)/C=C\C(=O)Nc1cccc([N+](=O)[O-])c1,362% (active)
5,Cc1ccnc(N2C(=O)c3ccccc3C2Nc2ccc3c(c2)OCCO3)c1 (stereo not given),-14%
6,COc1cc(/C=N/O)cc(Br)c1OS(=O)(=O)c1ccc(C)cc1,13.1%
7,COc1ccc(-c2ccc(CCC(=O)O)n2NC(=O)c2ccc(C(C)(C)C)cc2)cc1,-8.8%
8,COc1ccc(CNC(=O)c2cc(C(=O)C3CC3)c[nH]2)cc1,-7.94%
9,Nc1nonc1-n1nnc(C(=O)N/N=C/c2cc(Br)ccc2O)c1CSC1=NCCS1,-10.1%
10,CCCCN(C(=O)COc1ccc(NC(C)=O)cc1)C1CCS(=O)(=O)C1 (stereo not given),0.599%
11,O=C(NC1CCCC1)C(c1ccc(N2CCOCC2)cc1)N(C(=O)c1ccco1)c1ccccc1F (stereo not given),95.4%
12,COc1ccc(N(CCC(=O)NCCc2ccccc2)S(=O)(=O)c2ccc(C)cc2C)cc1,-11.2%
13,Cc1cccc(NC(=S)N(CCN(C)C)C(C)c2ccco2)c1 (stereo not given),58.7%
14,CCN1CCCC1CNC(=O)Cn1cnc2ccc(S(=O)(=O)N3CCC(C)CC3)cc2c1=O (stereo not given),572% (active)
15,Cc1cc(C(F)(F)F)n2ncc(-c3ccccc3)c2n1,4.42%
16,COC(=O)Cc1ccc(OC(=O)C2CCN(S(=O)(=O)c3ccc(OC)c(OC)c3)CC2)cc1,-14.9%
17,COc1ccc(OC)c(NC(=O)c2ccc3c(c2)C(=O)N(c2ccc(OC(C)=O)cc2)C3=O)c1,-1.05%
18,O=C(NCc1ccccc1Cl)NC(=O)c1csc([N+](=O)[O-])c1,-7.29%
19,COc1ccc(C(C[N+](=O)[O-])n2nc(C)cc2C)cc1 (stereo not given),383% (active)
20,Cc1ccc(NC(=O)Nc2cccnc2)cc1,-4.18%

row,Structure (SMILES),growth rescue
1,Cc1c(C(N)=O)sc2ncn(CCOc3ccccc3)c(=O)c12,-2.19%
2,CC(CCc1ccccc1)NC(=O)COC(=O)c1ccc(F)cc1 (stereo not given),11.7%
3,COc1ccc(OC)c2c(N)c(C#N)c(C(F)(F)C(F)(F)F)nc12,790% (active)
4,Cc1cc(C)cc(C(=O)NC2C(=O)N3C(C(=O)O)=C(CSc4nnc(C)s4)CSC23)c1 (stereo not given),-7.63%
5,O=C(CN1CCCC1)N1CCN(c2ccccc2)CC1,0.51%
6,O=S1(=O)CC/C(=N\Nc2ccc(F)cc2)c2ccsc21,423% (active)
7,Cc1cccn2c(=O)c3cc(C(=O)NCCN4CCOCC4)c(=N)n(Cc4cccnc4)c3nc12,-5.56%
8,CCC(C)[C@H]1COCCS(=O)(=O)N1Cc1ccc(C)cc1 (stereo not given in full),881% (active)
9,COc1cc(Cl)c(C)cc1NC(=O)CSc1nnc(CN2CCCC2)o1,50.1%
10,O=C(CN1CCN(c2ccccn2)CC1)Nc1ccc(Br)cc1,5.41%
11,CCCCc1c(O)nc2n(c1=O)CCS2,-12.2%
12,COc1ccc(OCc2cn3c(C)cc(C)nc3n2)cc1,1.72%
13,Cc1ccc(N2C(=O)C3N=NN(CC(=O)N4N=C(c5cccc6ccccc56)CC4c4ccccc4)C3C2=O)cc1 (stereo not given),376% (active)
14,O=C(O)Cc1ccc(-c2ccccc2)cc1,403% (active)
15,O=C(CNS(=O)(=O)c1ccc(Br)s1)NCc1ccc2c(c1)OCO2,17.3%
16,Cc1sc2nc(CSCC(=O)Nc3c(Cl)cccc3Cl)[nH]c(=O)c2c1C,2.95%
17,CN(CC(=O)NCc1cccnc1)S(=O)(=O)c1cc(Cl)ccc1Cl,249%
18,Cc1ccc(CNC(=O)C2(C(F)(F)F)C/C(=C\Cc3ccccc3)CCCO2)o1 (stereo not given),17.2%
19,Cc1ccc(NC(=O)[C@H](Cc2ccccc2)NC(=O)C2CCNCC2)cc1,2.72%
20,Oc1c(Cl)cc(Cl)c(Cl)c1Cc1c(O)c(Cl)cc(Cl)c1Cl,482% (active) and 481% (active)
